High-throughput results: PubChem, National Center for Advancing Translational Sciences (NCATS)
PTHR1 agonist: qHTS for PTHR1 Agonists: Primary Screen. Parathyroid hormone/parathyroid hormone-related peptide receptor (Homo sapiens), Q03431. HEK293 GP2 PTHR1 cells, GloSensor cAMP luminescence, 1 h. Potency, µM (highest dose often 115 µM), for inactives: top-dose activation, usual class: activators. 0.075% of 410,000 active. AID 743266, 2014; note: nearly all actives have a fitted effect of over 55% in size
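HEK-293-derived GP2 cells expressing PTHR1 and a GloSensor cAMP reporter, 3,000/well, plated overnight, given luciferin plus IBMX (each 0.5 mM as added) for 1 h at 37 °C, then compound for 1 h at 37 °C. Luminescence was read after 15 min at room temperature.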
HEK293 tox: qHTS of GLP-1 Receptor Inverse Agonists: Cytotox Screen; AID 624418, 2012; 0.13% of 410,000 active; Potency, µM (titrated, usually from 38.3 µM), without a hit: top-dose activity change, negative = inhibition, usual class: inhibitors; HEK293 cAMP-luciferase reporter cells, luminescence, 24 h;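 note: loss of luciferase light is scored as toxicity; % is set by controls: 0 for no effect and ±100 for the full control effect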
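To flag toxic compounds, the library was rerun on cells for 24 hr at 37 deg C and 5% CO2. Viability-linked luminescence was captured 12 min after adding luciferase detection reagent.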
GLP1R ag: qHTS of GLP-1 Receptor Agonists; Potency, µM (top dose mostly 45.6 µM), without a hit: at the top dose activation, actives largely listed as activators; 0.007% of 380,000 active; Glucagon-like peptide 1 receptor (Homo sapiens), P43220; HEK293 GLP-1R CRE-luciferase, luminescence, 4-6 h; cells express a hypersensitive GLP-1R form; note: % of control where 0% means no effect
Target sequence (P43220 whole entry, looked up): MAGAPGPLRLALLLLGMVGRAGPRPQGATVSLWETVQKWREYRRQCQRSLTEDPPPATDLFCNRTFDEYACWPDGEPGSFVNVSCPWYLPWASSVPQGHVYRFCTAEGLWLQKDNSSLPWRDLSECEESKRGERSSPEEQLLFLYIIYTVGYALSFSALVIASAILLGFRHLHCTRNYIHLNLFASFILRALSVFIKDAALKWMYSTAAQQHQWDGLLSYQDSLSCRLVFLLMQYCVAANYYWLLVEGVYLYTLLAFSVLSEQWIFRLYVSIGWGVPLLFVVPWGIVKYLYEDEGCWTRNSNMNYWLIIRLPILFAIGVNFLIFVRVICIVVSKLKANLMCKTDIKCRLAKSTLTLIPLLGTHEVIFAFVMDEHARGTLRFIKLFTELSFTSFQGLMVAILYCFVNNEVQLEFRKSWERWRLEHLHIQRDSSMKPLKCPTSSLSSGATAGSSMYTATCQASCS
GLP-1R inv ag: qHTS of GLP-1 Receptor Inverse Agonists (Inhibition Mode). HEK293 GLP-1R CRE-luciferase, luminescence, 24 h; GLP-1R form is constitutively active. 1.6% of 410,000 active. Potency, µM (top dose mostly 38.3 µM), for the others: at the top dose activity change, negative = inhibition, usual class: inhibitors. Glucagon-like peptide 1 receptor (Homo sapiens), P43220; note: % is set by controls: 0 for no effect and ±100 for the full control effect; nearly all actives have a fitted effect of over 55% in size
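Using stably transfected HEK293 (constitutively active GLP-1R, cAMP-luciferase reporter), compounds were incubated 24 hr and luciferase measured by luminescence.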
* marks the source's active call; other numbers are inactive results; i = inactive; ? = inconclusive; · = no result shown; [ ] = dose if it differs, or a comment. Compounds with a hit are over-represented: about 1.7% of the library has one in this group of screens. Calls come from the whole dose curve; as a rule, active = well fitted curve in the direction sought with a large enough effect; inconclusive = small, poorly fitted or top-dose-only effect, or another doubt; inactive = no such curve, though single readings can be large; an effect the other way counts as inactive or inconclusive. Potency is the fitted concentration of half-maximal effect.

SMILES | PTHR1 agonist | HEK293 tox | GLP1R ag | GLP-1R inv ag
Cc1ccc(N2CCN(CC(O)COc3cccc4ccccc34)CC2)cc1 (centres undefined) | -26.3% | ? | -6.3% | 11.2µM*
Cc1nc(C(=O)N2CCc3c([nH]c4ccccc34)C2c2cc(F)ccc2F)cs1 (centres undefined) | i | 3.9% | ? | 11.2µM*
CC(C)C(NC(=O)C(CC(=O)O)NC(=O)C(CCCCN)NC(=O)C(N)CCCN=C(N)N)C(=O)NC(Cc1ccc(O)cc1)C(=O)O (centres undefined) | · | · | -1.1% | ·
O=C(CNC1CCCCC1)Nc1cccc([N+](=O)[O-])c1 | -9.5% | -3.7% | 15.5% | -20.5%
COc1ccc(Cl)cc1NC(=O)C1Cc2cc(S(=O)(=O)N3CCCC3)ccc2N1C(C)=O (centres undefined) | -24.0% | -1.6% | 2.8% | ?
CCN1CCN(CCNC(=O)c2ccc3c(c2)N(Cc2cccc(Cl)c2)C(=O)c2ccccc2S3=O)CC1 (centres undefined) | 12.4% | -24.3% | 4.4% | ?
Cc1ccc([N+](=O)[O-])cc1N(CC(=O)Nc1ccc(S(=O)(=O)Nc2cccc(C(F)(F)F)c2)cc1)S(C)(=O)=O | -47.6% | ? | -19.6% | 1µM*
Cc1c(C(=O)NCCc2ccccc2)oc2ccccc12 | -28.1% | -1.0% | 11.9% | ?
C=CC[C@@H](CC(=O)N(CCO)Cc1ccccc1)C(=O)N[C@H](COC(=O)[C@@H](CC=C)Cc1ccc(F)cc1)C(C)(C)C | -18.0% | ? | 1.2% | ?
CC(=O)c1ccc(-c2cccc([C@H]3[C@@H]4C=CC[C@@H](C)[C@@H]4C(=O)N3Cc3ccccc3)c2)cc1 | -0.9% | -0.8% | 4.8% | 10µM*
c1cncc(-c2nc(NCCCN3CCOCC3)c3c4c(sc3n2)CCC4)c1 | i | 5.7% | 21.9% | 11.2µM*
O=C(NCc1ccccc1)c1ccc2c(c1)N(Cc1ccc(F)cc1)CCS2 | -9.0% | -1.5% | · | 5.62µM*
CCc1ccccc1N(CC)C(=O)c1cc2c(s1)-c1ccccc1OC2 | i | -3.2% | -1.3% | 10µM*
COc1cc(CNc2ccc(CNc3ncn[nH]3)cc2)ccc1OCc1ccccc1 | -48.0% | -2.1% | 7.3% | 2µM*
[O-]/C(=C(\C(=S)Nc1ccc(SC(F)F)cc1)[n+]1ccccc1)c1cc(Cl)ccc1Cl | -33.2% | -11.2% | 10.9% | 6.31µM*
CC(Oc1ccccc1)C(=O)Nc1ccccc1C(=O)OCc1cc(=O)n2nc(C(C)C)sc2n1 (centres undefined) | -17.4% | 6.7% | · | 2.3%
Cc1ccn2c(NC(C)(C)C)c(-c3cccs3)nc2c1 | -8.7% | ? | 3.1% | 10µM*
COc1ccc(-c2nn(C)c3sc(C(=O)Nc4cccc(F)c4)cc23)cc1OC | ? | -7.8% | · | ?
O=C(NC1CC2CCC(C1)N2Cc1nnnn1Cc1ccco1)NC12CC3CC(CC(C3)C1)C2 (centres undefined) | -88.2% | -9.1% | -10.7% | 10µM*
Cc1ccc(S(=O)(=O)N2CCCC2)cc1[N+](=O)[O-] | i | 0.2% | -2.9% | 9.8%
COc1cc(-c2nc3ccc(C)cn3c2Nc2ccc(Cl)cc2)ccc1O | -15.6% | ? | · | 3.55µM*
CC(=O)c1cn(CC(=O)NCc2ccc3c(c2)OCO3)c2ccccc12 | -84.0%[57.5 µM] | -10.8% | 0.3% | -2.7%
CCOc1cccc(CN2CCCC(N3CCc4ccccc4C3)C2)c1O (centres undefined) | -23.3% | 1.3% | 7.5% | -22.3%
COc1ccccc1-c1noc(-c2ccc(NCc3cccnc3)c([N+](=O)[O-])c2)n1 | i | 1.3% | · | 16.9%
CCC1C(=NO)C(CC)C(c2ccccc2)NC1c1ccccc1 (centres undefined) | -30.7% | ? | -0.2% | 3.55µM*
COCCCNCCCOc1ccc(Cl)cc1C(C)(C)C | i | ? | -2.7% | 5.62µM*
Cc1ccc(S(=O)(=O)N2CCCCC2C(=O)Nc2ccc(N(C)C)cc2)cc1 (centres undefined) | -27.8% | -13.1% | 11.4% | 7.08µM*
CCOc1ccc(C(=O)Nc2c(C)nc(Nc3ccccc3)nc2Nc2ccccc2)cc1OCC | 6.4% | -14.4% | -1.1% | 10µM*
COc1ccc(OC)c(NC(=O)NNC(=O)CCCOc2ccc(Cl)cc2C)c1 | i | 4.9% | 5.1% | 10µM*
Cc1ccc(/C=N/n2c(-c3ccccc3)csc2=S)cc1 | · | · | -3.9% | ·
